Measured values reported in ChEMBL document CHEMBL1157539, “Thousands of chemical starting points for antimalarial lead identification” (Nature, 2010).

Tested on: HepG2
Test: GSK_TCMDC: Percent inhibition of human HepG2 cell line. Test compounds present at 10uM.
Assay type: functional

With O=C(O)C(F)(F)F.c1cc(CN2CCCCC2)cc(-c2ccc(-c3nc4ccccc4[nH]3)s2)c1 as the compound, how does the Inhibition read?
Its Inhibition is 11%.

COc1cccc2c(N/N=C/c3ccccc3[N+](=O)[O-])ccnc12 was tested. Which Inhibition did it give?
Its Inhibition is 8%.

With O=C(NCc1ccc(F)cc1)c1ccc(N2CCN(c3ccncc3)CC2)cn1.O=C(O)C(F)(F)F as the compound, how does the Inhibition read?
Its Inhibition is 7%.

c1ccc(COc2ccc(Cn3ccc(-c4ccc(-n5ccnc5)cc4)n3)cc2)cc1.c1ccc(COc2ccc(Cn3nccc3-c3ccc(-n4ccnc4)cc3)cc2)cc1 was tested. Which Inhibition did it give?
The Inhibition was 2%.

How did the Inhibition turn out when Cl.NC(=O)c1cccc(Nc2nccc(Nc3ccc(Oc4ccc5ccccc5c4)cc3)n2)c1 was run?
The Inhibition was 15%.

With CN1CCN(CCCN(Cc2csc(-c3ccc(CNCc4ccccc4)cc3)n2)C(=O)Nc2ccc3ccccc3c2)CC1.O=C(O)C(F)(F)F as the compound, how does the Inhibition read?
The Inhibition was 12%.

For Cc1nc2nc(N)nc(N)c2c(C)c1Cc1ccccc1I.Cl, which Inhibition is on record?
Its Inhibition is 63%.

How did the Inhibition turn out when Cc1cc(NC(=O)NCCN2CCC(NS(=O)(=O)c3ccc(C(F)(F)F)cc3)C2)c2ccccc2n1.O=C(O)C(F)(F)F (stereo not given) was run?
The Inhibition was 15%.

Cc1cc2nc(-c3ccc(/C=C/C(=O)NC4CCN(Cc5ccccc5)CC4)cc3)[nH]c2cc1C was tested. Which Inhibition did it give?
Its Inhibition is 18%.

Which Inhibition does the source give for COc1cccc(C(=O)Nc2ccc(Nc3nc(C)cc(N(C)C)n3)cc2)c1 here?
The Inhibition was 1%.

For CS(=O)(=O)c1cccc(-c2ccc3oc(C(N)=O)c(NC(=O)c4cccs4)c3c2)c1, which Inhibition is on record?
Its Inhibition is 11%.

How did the Inhibition turn out when CN1CCCN(Cc2cccc(-c3cccc(NS(=O)(=O)c4cccc5cccnc45)c3)c2)CC1.O=C(O)C(F)(F)F was run?
Its Inhibition is 21%.

How did the Inhibition turn out when N#Cc1ccc2[nH]cc(-c3cn4cc(SC5CCCC5)ccc4n3)c2c1 was run?
The Inhibition was 1%.

Which Inhibition does the source give for Cl.Clc1ccc2c(NCCc3ccccc3)ccnc2c1 here?
Its Inhibition is 31%.

Which Inhibition does the source give for COc1ccc(CNCc2cccc(-c3ccc(-c4nc5cc(C(F)(F)F)ccc5[nH]4)cc3)c2)cc1.O=C(O)C(F)(F)F here?
Its Inhibition is 23%.

For O=c1cc(NCCCNCc2ccc(C(F)(F)F)c(F)c2)[nH]c2ccccc12, which Inhibition is on record?
Its Inhibition is 5%.

Cc1ccc2[nH]c3c(c2c1)CC(C(=O)NCCC(C)C)NC31CCN(Cc2ccccc2)CC1 (stereo not given) was tested. Which Inhibition did it give?
Its Inhibition is 15%.

How did the Inhibition turn out when SC(=Nc1ccc(Cl)c(Cl)c1)NN=Cc1ccccn1 was run?
Its Inhibition is 40%.

How did the Inhibition turn out when Cc1ccccc1CCNC(=O)c1ccc(N2CCN(c3ccncc3)CC2)nc1.O=C(O)C(F)(F)F was run?
Its Inhibition is 10%.

For c1ccc(Oc2ccc(Nc3ccnc4cc(-c5cccc(CN6CCOCC6)c5)ccc34)cc2)cc1, which Inhibition is on record?
The Inhibition was 14%.

With O=C(N[C@H]1CCN(Cc2ccc(OCCCN3CCCCC3)cc2)C1)c1cc(Cl)cc(Cl)c1 as the compound, how does the Inhibition read?
Its Inhibition is 13%.

NC(=O)c1cccc(C(=O)Nc2cccc(-c3ccc(-c4nc5ccccc5[nH]4)s3)c2)c1 was tested. Which Inhibition did it give?
The Inhibition was 37%.

Cc1cc(C2CCN(CCCCNC(=O)c3ccc(-c4ccc(C(F)(F)F)cc4)cc3)CC2)c(C)cc1OCC#N was tested. Which Inhibition did it give?
Its Inhibition is 40%.

COc1cc2c(c(OC)c1[N+](=O)[O-])C=CC1(O2)N(C)c2ccc([N+](=O)[O-])cc2C1(C)C (stereo not given) was tested. Which Inhibition did it give?
The Inhibition was 0%.

For CC1CN(c2nc(NCCc3ccc(O)cc3)nc(NCc3ccccc3-c3ccc(C(F)(F)F)cc3)n2)CC(C)N1 (stereo not given), which Inhibition is on record?
The Inhibition was 24%.

For O=C(Nc1cccc(C(F)(F)F)c1)c1cccc(S(=O)(=O)NC2CCN(CC3CCCCC3)C2)c1.O=C(O)C(F)(F)F (stereo not given), which Inhibition is on record?
The Inhibition was 37%.

COc1cc(-c2ccc3c(-c4ccc(C(=O)N5CCN(C)CC5)cc4)n[nH]c3n2)cc(OC)c1OC was tested. Which Inhibition did it give?
The Inhibition was 27%.

CC(C)Cc1ccc(N2CCN(CCCCNC(=O)c3ccc(NC(=O)c4ccc(Cl)c(Cl)c4)cc3)CC2)cc1 was tested. Which Inhibition did it give?
Its Inhibition is 21%.

With CC(C)Cn1c(Sc2ccc(C#N)c([N+](=O)[O-])c2)nnc1-c1ccccc1Cl as the compound, how does the Inhibition read?
The Inhibition was 18%.

For Cn1cncc1CCN(Cc1ccc(-c2ccc(C(F)(F)F)cc2)cc1)C(=O)Cn1c(SCc2cccc(F)c2F)cc(=O)c2ccccc21, which Inhibition is on record?
The Inhibition was 24%.

For Cc1cccc2nc(-c3ccc(-c4cccc(CN5CCC(C(N)=O)CC5)c4)cc3)[nH]c12.O=C(O)C(F)(F)F, which Inhibition is on record?
The Inhibition was 9%.

For CCOC(=O)c1ccc(N2CCN(c3cc(C)ccc3C)CC2)c(NC(=O)Nc2ccc(Cl)c(Cl)c2)c1, which Inhibition is on record?
Its Inhibition is 7%.

With Cl.O=C(Nc1cccc(C2=NCCCN2)c1)Nc1cccc(C2=NCCCN2)c1 as the compound, how does the Inhibition read?
Its Inhibition is 5%.

With Cc1ccc2c(=NN=Cc3ccc(Cl)cc3)cc(C)[nH]c2c1 as the compound, how does the Inhibition read?
Its Inhibition is 0%.

With COc1cc2nc(N3CCN(c4nc(N)c5cc(OC)c(OC)cc5n4)CC3)nc(N)c2cc1OC as the compound, how does the Inhibition read?
The Inhibition was 13%.

With COc1ccc2nccc([C@@H](O)CN3CCC(NCc4cc5c(Cl)cccc5[nH]4)CC3)c2c1.O=C(O)C(=O)O as the compound, how does the Inhibition read?
The Inhibition was 40%.

Which Inhibition does the source give for COc1cccc2cc(C(=O)N[C@@H](CC(C)C)C(=O)N[C@H](/C=N/NC(=O)Cc3cccnc3)CCc3ccccc3)oc12 here?
Its Inhibition is 6%.

With CC(Nc1ccnc2cc(Cl)ccc12)c1ccc(S(N)(=O)=O)cc1 (stereo not given) as the compound, how does the Inhibition read?
The Inhibition was 5%.

COc1ccc(Nc2nccc(NCCNC(=O)c3cc4ccccc4s3)n2)cc1 was tested. Which Inhibition did it give?
Its Inhibition is 6%.

For COc1ccc(-c2nc(-c3ccc([N+](=O)[O-])cc3)no2)cc1OC, which Inhibition is on record?
Its Inhibition is 14%.
